# Test results as given in PubChem BioAssay (NCI).
# The panel holds about 83,000 compounds, 20% with a hit somewhere; the sample as a whole holds those more often.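 The test compound was applied at a single concentration to cells in 96-well plates for 48 hours, and percent growth was recorded.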 Values without a mark were called inactive. Active and inactive are the calls of the source. The calls were made as follows: active = growth percent below 10; inactive = the rest.
# Columns and labels:
# Test in all cases: NCI-60 one-dose screen, 48 h (100 = growth as untreated, 0 = no growth, -100 = all killed)
# Details in all cases: 10 µM unless noted
# SR leukemia = system: SR leukemia
# RPMI-8226 leukemia = system: RPMI-8226 leukemia
# OVCAR-5 ovarian = system: OVCAR-5 ovarian
# OVCAR-4 ovarian = system: OVCAR-4 ovarian
# SK-OV-3 ovarian = system: SK-OV-3 ovarian
# IGROV1 ovarian = system: IGROV1 ovarian
# OVCAR-3 ovarian = system: OVCAR-3 ovarian
# HS 578T breast = system: HS 578T breast
# T-47D breast = system: T-47D breast
# BT-549 breast = system: BT-549 breast
# MDA-MB-435 melanoma = system: MDA-MB-435 melanoma
# SW-620 colon = system: SW-620 colon
# MCF7 breast = system: MCF7 breast
# HCT-116 colon = system: HCT-116 colon
# HCC-2998 colon = system: HCC-2998 colon
# KM12 colon = system: KM12 colon
# NCI/ADR-RES ovarian = system: NCI/ADR-RES ovarian
# OVCAR-8 ovarian = system: OVCAR-8 ovarian
SMILES,growth (SR leukemia),growth (RPMI-8226 leukemia),growth (OVCAR-5 ovarian),growth (OVCAR-4 ovarian),growth (SK-OV-3 ovarian),growth (IGROV1 ovarian),growth (OVCAR-3 ovarian),growth (HS 578T breast),growth (T-47D breast),growth (BT-549 breast),growth (MDA-MB-435 melanoma),growth (SW-620 colon),growth (MCF7 breast),growth (HCT-116 colon),growth (HCC-2998 colon),growth (KM12 colon),growth (NCI/ADR-RES ovarian),growth (OVCAR-8 ovarian)
COc1ccc(C(=O)n2nc(-c3ccccc3)nc2N)cc1OC,80.6%,92.1%,96.7%,90.9%,80.8%,73.5%,94.5%,92.1%,56.4%,94.6%,109%,90.3%,44.3%,98.2%,97.9%,85.8%,,
Cc1cc(=O)[nH]c(=O)n1Cc1cn(-c2c3ccccc3nc3ccccc23)nn1,11.4%,55.5%,120%,106%,96.2%,,90.7%,100%,-5.49% (active),90%,95.6%,83.9%,2.54% (active),63.1%,62.5%,98.6%,106%,
O=C1c2ccccc2NC(n2sc3ccccc3c2=O)N1c1ccccc1 (stereo unspecified),87.4%,101%,110%,98.5%,103%,,101%,106%,96.4%,104%,111%,104%,94.3%,95.7%,103%,92.9%,,
COc1ccc(CN2c3ccccc3Sc3ccccc32)c(F)c1,12.2%,12.2%,50.2%,61.6%,30.4%,,-20.4% (active),21.6%,11.9%,56.5%,-51% (active),10.3%,22.6%,15.7%,61.6%,25.8%,22%,
CCCCCCNC(=O)Oc1ccc(/C(=C(\C)c2ccc(Cl)cc2)c2ccc(OCCN(CC)CC)cc2)cc1,-10.8% (active),51.6%,72.1%,60.5%,83.1%,,67.6%,67.5%,39.7%,82.7%,65%,18.2%,24.6%,,78.7%,44.6%,72.7%,
CCCCCCNC(=O)Oc1ccc(/C(=C(\C)c2ccc(OC)cc2)c2ccc(OCCN3CCCCC3)cc2)cc1,0.84% (active),44.7%,82.6%,63.1%,70%,53.8%,80.9%,65.7%,48%,70.4%,66.7%,55.3%,22.7%,,80.6%,43.5%,75.8%,
Cc1c(C(=O)NCCN2CCOCC2)cn2ncnc(Oc3ccc(NC(=O)Nc4ccc(Cl)c(C(F)(F)F)c4)cc3)c12,1.03% (active),,53.3%,31.7%,30.6%,39.3%,16%,-23.8% (active),15%,45.6%,18%,0.917% (active),7.07% (active),8.49% (active),51.1%,19.6%,82.1%,33%
O=C(O)CCC(=O)Nc1nnc(-c2ccccc2)s1,95.6%,99.4%,107%,,95.6%,,101%,111%,94.3%,102%,100%,108%,79.9%,103%,102%,103%,107%,
C=C1C(=O)O[C@H]2[C@H]1CC/C(COC(=O)NCCOCCOCC(=O)Nc1ccc(OC)c(C(N)=O)c1O)=C\CC[C@@]1(C)O[C@@H]21,7.91% (active),16%,90.9%,71%,109%,,45.8%,90.1%,47.8%,68.6%,53.7%,18.5%,32%,32.8%,90.4%,95.2%,94.6%,
OC(c1ccccc1)C(NC(Cc1ccccc1)c1ccccc1)c1ccccc1 (stereo unspecified),91.4%,73.6%,90.8%,89.1%,91.7%,67%,96.9%,92.2%,73.6%,91.4%,97.9%,90%,104%,77.1%,96.1%,89.1%,,
O=C1NC(=O)C(c2ccccc2)(c2ccccc2)N1Cc1cn(-c2c3ccccc3nc3ccccc23)nn1,31.4%,72.4%,103%,81.1%,83.5%,,87%,83%,63.6%,81.5%,94.4%,85.6%,73.9%,68.1%,104%,91.2%,87%,
COc1ccc(-c2[nH]c3ccc(OC)cc3c2/C=C(\C#N)S(=O)(=O)c2ccccc2)cc1,28.1%,,63.3%,-20.8% (active),31.9%,48.6%,-1.23% (active),13.4%,34.4%,46.6%,1.86% (active),32.8%,7.23% (active),19.4%,-19.7% (active),10.8%,14.3%,42.2%
c1ccc(-c2nc3sc(-c4ccccc4)cn3n2)cc1,90.4%,85.5%,122%,76.1%,94.2%,56.2%,83.5%,90.1%,36.7%,99.9%,99.2%,94.9%,38.3%,88.9%,104%,81.1%,85.6%,
COc1ccc(CN2c3ccccc3CCc3ccccc32)cc1F,11.6%,8.72% (active),40.7%,42%,38.4%,51.7%,-41.7% (active),30.2%,47.1%,54%,-49.4% (active),20.5%,20.4%,2.32% (active),,16.5%,11.1%,
CCCCNC(=O)Oc1ccc(/C(=C(\C)c2ccc(Cl)cc2)c2ccc(OCCN3CCCCC3)cc2)cc1,7.74% (active),73.4%,71.8%,73.5%,68.8%,83.5%,80%,85%,47%,86.5%,74.2%,83.6%,32.3%,53.6%,,67.1%,85.2%,
Cc1ccc(/C=C(\C#N)n2nc3cccc(F)c3n2)cc1,62.8%,,97.1%,97%,107%,90.9%,84.4%,91.5%,74%,102%,51.1%,94.3%,54.1%,70.7%,105%,68.2%,86%,94.2%
COc1cccc(Oc2ccccc2NC(=O)CNC(=O)c2cccc3ccccc23)c1,5.26% [5 µM] (active),21.8% [5 µM],41.8% [5 µM],42.2% [5 µM],42.2% [5 µM],27.6% [5 µM],-23.7% [5 µM] (active),24.7% [5 µM],62.3% [5 µM],50.7% [5 µM],-20.5% [5 µM] (active),22.4% [5 µM],20.5% [5 µM],3.51% [5 µM] (active),25.5% [5 µM],13.5% [5 µM],15.3% [5 µM],
CNCCCNc1nc2ccccc2c2c(=O)c3cc(OC)ccc3sc12,-30.2% (active),,92.2%,61.2%,84.9%,68.1%,75.7%,75%,81.7%,89.2%,37.3%,-50.3% (active),59.4%,10.3%,-71% (active),35.3%,80.6%,72.7%
